The whole screen tested about 30,000 compounds, of which about 190 (0.63%) were called active. Only a selection was taken, and actives are over-represented in it overall. A number with no mark means an inactive call. Rule as the data show it: active = viability loss activity score above about 50%; inconclusive = no clear call, values can overlap the other calls; inactive = below about 35%.
assay: BJeLR cell viability loss, primary screen, luminescence, CellTiterGlo ATP (AID 2275); conditions: BJeLR fibroblasts viability, 48 h, hits give high values, HRASV12, hTERT and SV40 LT/ST transformed, concentration not given here;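 also: higher score means fewer live cells and less ATP luminescence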

Going from NC(=O)Cn1nnc2sc3c(c2c1=O)CCCC3 to CC(C)NC(=O)Cn1c2ccccc2c2cn[nH]c(=O)c21, the viability loss activity score falls from 10.6% to -1.32%.

First: Cc1ccc(CC2C(=O)N(c3cccc(C(F)(F)F)c3)C(=O)C2C)cc1 (stereo not drawn)
Second: Cc1ccc(S(=O)(=O)n2c(C)cc(C(=O)O)c2C)cc1
The viability loss activity score of the first is higher: 1.06% for the first, -6.81% for the second.

Going from O=C(O)c1ccc(CNCCc2ccccc2)s1 to COC(=O)C1=C(C)N(C)C(=S)NC1c1ccccc1 (stereo not drawn), the viability loss activity score falls from 0.164% to -3.34%.

First: CCOC(=O)c1cccc(NC(=O)CCOc2ccccc2)c1
Second: CCC(Sc1nc2ccsc2c(=O)n1Cc1ccccn1)C(=O)Nc1cccc(OC)c1 (stereo not drawn)
The viability loss activity score of the first is higher: 2.1% for the first, -2.12% for the second.

First: Cc1ccc(CCNC(=O)C2(NS(=O)(=O)c3cccc4cccnc34)CCCCC2)cc1
Second: Cc1ccc(S(=O)(=O)N(CC(=O)NC2CC2)C2CCCCC2)cc1
The viability loss activity score of the first is lower: 2.11% for the first, 5.79% for the second.

First: CC(C)(C)C(=O)CSc1nc2ccccc2c(=O)n1CC1CC1
Second: CC(C)n1c(SCC(=O)O)nc2cc(Cl)ccc21
The viability loss activity score of the first is lower: -4.35% for the first, 2.11% for the second.

Compared with Cc1cc(C(C)(C)C)cc(S(=O)(=O)Nc2ccc(C(=O)N3CCC(C)CC3)cc2)c1C, Cc1ccccc1C(=O)Nc1ccc(NC(=O)c2ccc(C(C)(C)C)cc2)cc1 is higher in viability loss activity score: -6.82% for the first, -4.36% for the second.

First: O=c1n(Cc2ccccc2)c2ccccc2n1Cc1ccccc1
Second: OC(CN1CCN(C2c3ccccc3-c3ccccc32)CC1)c1ccccc1 (stereo not drawn)
The viability loss activity score of the first is higher: 6.4% for the first, 0.265% for the second.

First: CC(C)NC(=O)Nc1ccc2c(c1)C(=O)N([C@@H](C)CO)C[C@H](C)[C@H](CN(C)S(=O)(=O)c1cccs1)O2
Second: Cc1ccc(S(=O)(=O)N(C)C[C@@H]2Oc3ccc(NS(=O)(=O)c4cccs4)cc3C(=O)N([C@@H](C)CO)C[C@H]2C)cc1
The viability loss activity score of the first is higher: -2.18% for the first, -3.75% for the second.

First: O=C1C2=C(Nc3ccccc3S(=O)(=O)C2c2ccc(Cl)cc2)c2ccccc21 (stereo not drawn)
Second: COC(=O)C1=C(C)NC2=C(C(=O)c3ccccc32)C1c1ccc(OC)cc1 (stereo not drawn)
The viability loss activity score of the first is higher: 0.962% for the first, -2.35% for the second.

Going from CNC(=O)NC(=O)CSc1ncnc2sc(-c3ccccc3)cc12 to N#Cc1c(-c2ccccc2)c(-c2ccccc2)nn(CC(=O)NN)c1=O, the viability loss activity score rises from 7.62% to 26.9%.

Going from CC(C)NC(=O)N(C)C[C@H]1Oc2ccc(NC(=O)CCCCCC(=O)Nc3ccccc3N)cc2C(=O)N([C@@H](C)CO)C[C@@H]1C to C[C@H]1CN([C@@H](C)CO)C(=O)c2cc(NC(=O)Cc3cn(C)c4ccccc34)ccc2O[C@H]1CN(C)Cc1ccc(Cl)c(Cl)c1, the viability loss activity score rises from -2.79% to -2.28%.

Going from CCOC(=O)c1cc2c(C)n(-c3ccccc3)c(C)c2cc(C(=O)OCC)c1=O to CC(=O)N(c1nc(-c2cc3ccccc3oc2=O)cs1)c1cccc(C)c1C, the viability loss activity score rises from -1.14% to 5.58%.

Compared with CCN(/C=C1\SC(=S)N(c2ccc(OC)cc2)C1=O)CC, CCOC(=O)c1c(NC(=S)Nc2ccc(OC)cc2)sc2c1CC(C(C)C)OC2 (stereo not drawn) is higher in viability loss activity score: -2.34% for the first, 3.67% for the second.

Compared with CCCN(C(=O)CCc1nc(-c2ccccc2F)no1)c1ccccc1C, CCCn1cc(SCC(=O)N2CCc3ccccc32)c2ccccc21 is lower in viability loss activity score: 14.3% for the first, 1.29% for the second.

Going from COc1ccc(CN(C)C[C@H]2Oc3c(NC(=O)C4CCCCC4)cccc3C(=O)N([C@@H](C)CO)C[C@@H]2C)cc1 to C[C@@H]1CN([C@H](C)CO)C(=O)c2cc(NS(=O)(=O)c3ccc(Cl)cc3)ccc2O[C@@H]1CN(C)CC1CCCCC1, the viability loss activity score falls from 0.512% to -2.47%.

First: O=C(Nc1ccccc1C(=O)O)c1ccc(CN2CCOCC2)cc1
Second: O=S(=O)(Nc1ccccc1C(F)(F)F)c1ccc2c(c1)CCO2
The viability loss activity score of the first is higher: 8.6% for the first, 2.04% for the second.

Going from CCn1cc(C(=O)NC2CCCC(C)C2C)c2cc(OC)c(OC)cc2c1=O (stereo not drawn) to COc1ccc(-c2nn(-c3ccc(C)c(Cl)c3)c3c2cnc2ccc(F)cc23)cc1OC, the viability loss activity score falls from 2.08% to -4.15%.

First: O=C1/C(=C/c2cccc(Br)c2)SC(=S)N1CC(=O)N1CCCc2ccccc21
Second: Cc1cc(Nc2ccc(Cl)cc2)c2ccccc2n1
The viability loss activity score of the first is lower: -6.26% for the first, 12.6% for the second.

Going from NC1=NC(=O)C(Cc2cccc(Cl)c2)S1 (stereo not drawn) to C=CCSc1nnc2n1CCCN2C(=O)Nc1cccc(Cl)c1, the viability loss activity score falls from -0.141% to -3.59%.

Going from CCOC(=O)C1C=C2C(=O)N3C=CC=CC3N=C2N(C(C)C)C1=NC(C)=O (stereo not drawn) to CCc1c(C)c(C#N)c2nc3ccccc3n2c1-n1ccnc1, the viability loss activity score rises from -1.61% to 1.77%.

With CC(=O)Nc1ccc(Nc2c3c4c(cccc4[nH]c2=O)C(=O)c2ccccc2-3)cc1 the viability loss activity score was 59.2% (active).
